Bioassay records: PubChem, NMMLSC
Jurkat autofluor: compound autofluorescence on Jurkat cells, primary screen, artefact control for VLA-4 allosteric ligand project, cell-based, flow cytometry; fluorescence ratio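 (tested at 10 µM compound in the well)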; 24,000 compounds, 0.61% hits; active compounds read high; 1 = vehicle-only cell background;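 active means fluorescence ratio above 2.44, which is 1 plus 3 SD of all ratios; inconclusive means signal too bright to measure linearly, ratio around 10 or more; inactive means fluorescence ratio below 2.44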;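 further: green fluorescence of cells measured with 488 nm excitation and 530 nm emission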
VLA-4 agonist: enhancers of LDV-FITC binding to VLA-4 integrin, primary screen, Jurkat cells, flow cytometry; Integrin alpha-4 (Homo sapiens), P13612; activation, % at 10 µM (by protocol); 24,000 tested, under 10 active; AID 528, 2006;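 active means fluorescent ligand binding to cells raised by more than 40% of the manganese-induced maximum; inconclusive means compound's own fluorescence above 85% of the ligand control signal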
Target sequence (P13612 whole entry, looked up): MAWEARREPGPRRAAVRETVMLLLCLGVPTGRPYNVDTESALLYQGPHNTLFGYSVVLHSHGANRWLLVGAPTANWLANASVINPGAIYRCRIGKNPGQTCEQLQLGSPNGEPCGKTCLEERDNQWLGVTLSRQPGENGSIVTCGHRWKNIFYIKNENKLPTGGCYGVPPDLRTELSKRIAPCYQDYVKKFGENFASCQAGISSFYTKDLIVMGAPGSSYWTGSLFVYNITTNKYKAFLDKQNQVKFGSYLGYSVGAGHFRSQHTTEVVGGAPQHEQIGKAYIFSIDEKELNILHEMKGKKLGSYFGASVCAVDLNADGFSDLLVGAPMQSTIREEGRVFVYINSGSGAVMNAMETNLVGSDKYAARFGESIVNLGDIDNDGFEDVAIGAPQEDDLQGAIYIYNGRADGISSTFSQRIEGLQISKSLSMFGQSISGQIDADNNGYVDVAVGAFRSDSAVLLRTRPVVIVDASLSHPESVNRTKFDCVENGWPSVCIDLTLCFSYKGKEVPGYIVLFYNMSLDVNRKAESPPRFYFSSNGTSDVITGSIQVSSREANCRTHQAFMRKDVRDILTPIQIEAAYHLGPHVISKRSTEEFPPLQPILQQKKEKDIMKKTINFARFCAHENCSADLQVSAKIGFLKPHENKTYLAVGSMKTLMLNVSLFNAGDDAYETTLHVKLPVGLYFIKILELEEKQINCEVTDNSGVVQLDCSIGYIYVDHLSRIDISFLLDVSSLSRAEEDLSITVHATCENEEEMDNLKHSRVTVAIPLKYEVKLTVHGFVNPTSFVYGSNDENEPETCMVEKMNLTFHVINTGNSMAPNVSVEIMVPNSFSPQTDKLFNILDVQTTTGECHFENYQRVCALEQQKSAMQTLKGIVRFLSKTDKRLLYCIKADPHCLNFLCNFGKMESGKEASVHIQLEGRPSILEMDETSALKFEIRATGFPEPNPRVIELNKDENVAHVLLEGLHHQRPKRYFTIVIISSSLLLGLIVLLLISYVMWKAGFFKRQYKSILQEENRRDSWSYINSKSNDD
Proteasome disasm: inhibitors of ATP-driven 26S proteasome dissociation, primary screen, biochemical, bead-based flow cytometry, GFP-tagged proteasome | anti-FLAG beads, GFP-proteasome disassembly | 24,000 compounds, 0.2% hits | inhibition of disassembly, % (no concentration beside the values);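 active means inhibition of disassembly above about 33%, limit read from the data; inconclusive means likely self-fluorescent, control bead median signal at least 40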;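 further: higher percent means more bead fluorescence retained so stronger block of disassembly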
LNCaP diff act: activators of LNCaP prostate cell differentiation, primary screen, flow cytometry side scatter; 4 d; side scatter shift, % at 10 µM; 24,000 compounds, 0.56% hits;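 active means side scatter shift above 30%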;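 further: androgen-responsive LNCaP prostate cancer cells in charcoal-stripped serum medium; higher shift means more granular cells and more differentiation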
VLA-4 antagonist: inhibitors of LDV-FITC binding to Mn2+-activated VLA-4, primary screen, Jurkat cells. LDV-FITC binding with Mn2+, flow cytometry; 100% = Mn2+-driven binding gain fully reversed. inhibition, % at 10 µM (by protocol). 24,000 compounds, 0.2% hits;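 active means inhibition above 50%; inconclusive means compound itself fluorescent, judged against control cell fluorescence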
A number is an active result; n = inactive; u = inconclusive; x = no result given. Compounds with a hit are over-represented: about 1.6% of the library has one in this group of screens.

SMILES | Jurkat autofluor | VLA-4 agonist | Proteasome disasm | LNCaP diff act | VLA-4 antagonist
Cc1ccsc1C1NC(=O)c2c(sc3c2CCN(C)C3)N1 (stereo unspecified) | n | u | n | n | u
Cn1c2ccccc2c2c(C(=O)N3CCN(c4ccccn4)CC3)cn(C3CCCC3)c(=O)c21 | n | n | n | n | n
Cc1nc2cc(Cl)c(Cl)cc2nc1C | 3.1 | u | n | n | u
CCOc1cc(C2C(C(=O)OCC(C)C)=C(C)N=C3SCCC(=O)N32)ccc1OC(C)=O (stereo unspecified) | n | n | n | n | n
Cc1ccc(S(=O)(=O)NC(CN2CCOCC2)=NCCNS(=O)(=O)c2ccccc2)cc1 | n | n | n | n | n
CCNc1c2c3c(cccc3n(C)c1=O)C(=O)c1ccccc1-2 | 9.8 | u | 59 | n | u
COc1ccc(-c2nc(CN3CCC(C(=O)NC4CCCc5ccccc54)CC3)c(C)o2)cc1OC (stereo unspecified) | n | n | n | 39 | n
O=S(=O)(c1cnc[nH]1)N1CCc2ccccc21 | 3.1 | u | n | n | u
O=C(Cc1coc(-c2ccc(F)cc2)n1)N1CCOCC1 | n | n | n | 30 | n
CCOC(=O)Cn1c(=O)oc2cc(S(=O)(=O)Nc3cc(Cl)ccc3OC)ccc21 | 4.3 | u | n | n | u
Cc1cc(=O)n2nc(N3CCCC(C(=O)NCCCN4CCc5ccccc5C4)C3)sc2n1 (stereo unspecified) | n | n | n | 38 | n
CCOc1ccc(C2N(c3ccc(F)cc3)C(=O)C3CCCN32)cc1OC (stereo unspecified) | n | n | 51 | n | n
CCCCCCOC(=O)C(C#N)c1nc2ccccc2nc1N1CCCCC1 (stereo unspecified) | n | n | n | n | n
O=C(CNS(=O)(=O)c1cccs1)N1CCc2ccccc2C1 | n | n | n | n | n
CCN1CCN(CCNC(=O)C2CCN(Cc3nc(-c4ccc(Cl)cc4)oc3C)CC2)CC1 | n | u | n | 44 | u
Cc1ccc2nc(NC(=O)C3CCCN(S(=O)(=O)c4cccc5nonc45)C3)sc2c1 (stereo unspecified) | 3.1 | u | n | n | u
COc1ccccc1C1c2c(oc3ccc(Cl)cc3c2=O)C(=O)N1c1cc(C)on1 (stereo unspecified) | n | n | n | n | n
CCCSc1nc(N)c(C#N)c(-c2ccc(C)cc2)c1C#N | n | n | n | n | n
CC1Cc2ccccc2N1S(=O)(=O)c1cnc[nH]1 (stereo unspecified) | n | u | n | n | u
CCOC(=O)Cn1c(=O)oc2cc(S(=O)(=O)Nc3ccc(N(CC)CC)cc3C)ccc21 | 4.1 | u | n | n | u
CCOC(=O)c1c(C)oc2c1c1c(c3ccccc32)OCN(Cc2ccccn2)C1 | n | n | x | x | 79
Cc1ccc(C2CC(c3ccccc3Cl)n3nc(N)nc3N2)cc1 (stereo unspecified) | n | n | n | n | n
COc1ccccc1CNC(=O)C1CCN(Cc2nc(-c3ccc(Cl)cc3)oc2C)CC1 | n | u | n | 32 | u
CC(C(=O)O)C1SC(=O)NC1=O (stereo unspecified) | n | n | n | n | n
Cc1c(C(=O)Nc2ccc3c(c2)OCO3)sc2nc(-c3ccccc3)cn12 | n | n | n | n | n
SMILES | Jurkat autofluor | VLA-4 agonist | Proteasome disasm | LNCaP diff act | VLA-4 antagonist
CN1CCc2c(sc3c2C(=O)NC(c2ccc(-c4cccc(Cl)c4)o2)N3)C1 (stereo unspecified) | 9.9 | u | n | n | n
CCCCNC(=O)C(C#N)c1nc2ccccc2nc1N1CCCC1 (stereo unspecified) | 2.5 | u | n | n | u
COc1ccc(-c2noc(CCC(=O)NCCCN3CCC(Cc4ccccc4)CC3)n2)cc1 | n | n | n | 32 | n
CCn1c(=O)cc(SCC(=O)NCCCN2CCN(c3ccccc3F)CC2)c2ccccc21 | n | n | n | 49 | n
CCn1cc(C(=O)Nn2cnnc2)c(=O)c2ccc(C)nc21 | n | n | n | n | n
Cc1cccc2sc(NC(=O)C3CCCN(S(=O)(=O)c4cccc5nonc45)C3)nc12 (stereo unspecified) | 2.6 | u | n | n | u
COc1ccc(-c2cn3c(C)c(C(=O)Nc4cccc(C)n4)sc3n2)cc1 | n | u | n | n | u
COC(=O)N1CC(=O)N(OC)C1c1ccc(Cl)cc1Cl (stereo unspecified) | n | n | n | n | u
N=c1n(CCN2CCCCC2)c2ccccc2n1CC(O)COc1ccccc1 (stereo unspecified) | n | n | n | 64 | n
CC1(C)CC(=O)c2cc(OCC(=O)NCCCN3CCN(c4ccccc4F)CC3)ccc2O1 | n | n | n | 30 | n
O=C(c1ccc(CNc2c(N3CCCC3)c(=O)c2=O)cc1)N1CCc2ccccc2C1 | n | n | n | n | n
Cc1[nH]c(=O)[nH]c1C(=O)CCCCC(=O)OCC(=O)Nc1ccccn1 | n | n | n | n | n
COc1ccc(N2CCN(C(CNS(=O)(=O)c3cc(F)ccc3F)c3cccnc3)CC2)cc1 (stereo unspecified) | n | n | n | n | n
CCOCCOC(=O)C1=C(C)N(C)C(=O)NC1c1cc(Cl)c(O)c(OC)c1 (stereo unspecified) | n | n | n | n | n
CN(C(=O)c1ccccn1)c1nnc(-c2cccnc2)s1 | n | n | n | 32 | n
Cc1cccc(NC(=O)c2sc3nc(-c4ccc(F)cc4)cn3c2C)n1 | 5.1 | u | 75 | n | u
CCOc1cc(C2NC(=O)N(C)C(C)=C2C(=O)OC)cc(Br)c1O (stereo unspecified) | 4.3 | u | n | n | u
COc1ccc(CNC(=O)C2COc3ccccc3O2)c(OC)c1 (stereo unspecified) | n | n | n | n | n
COc1cc(Cl)c(C)cc1NC(=O)COC(=O)c1cnc(C)cn1 | n | n | n | n | n
CCN1CCCC1CNC(=O)C1CCN(Cc2nc(-c3cccc(Br)c3)oc2C)CC1 (stereo unspecified) | n | n | n | 63 | n
C/C(=N\O)C(=O)NCc1ccncc1 | 6.2 | u | n | n | u
O=C(c1ccc(Br)o1)N(Cc1ccccc1)c1ccccn1 | n | n | n | n | n
COC(=O)c1ccc(C2C(C(C)=O)=C(C)Nc3ncnn32)cc1 (stereo unspecified) | n | n | n | n | n
CCOCCCNS(=O)(=O)c1ccc2c(c1)oc(=O)n2CC(=O)OCC | 2.5 | u | n | n | u
CCOC(=O)c1c(C)oc2c1c(C(c1ccncc1)N1CCOCC1)c(O)c1ccccc12 (stereo unspecified) | n | n | n | n | n
COc1ccc(-c2nc(C(N)=O)c3[nH]c(=O)n(-c4cccc(Cl)c4)c3n2)cc1OC | 4.5 | u | n | n | u
Cc1n[nH]c(C)c1S(=O)(=O)N1CCCC(C(=O)NC2CCCc3ccccc32)C1 (stereo unspecified) | 2.5 | u | n | n | u
